About 17,000 (5.5%) of roughly 310,000 compounds were called active. A call without a number means that no potency is given here. Roughly 11% stayed inconclusive and do not appear here. The call rests on the fitted dose curve; in most records, active means well fitted inhibition curve with a large enough effect; inconclusive means small, poorly fitted or top-dose-only effect, or effect the other way; inactive means no such curve, though single readings can be large or run the other way. For the sample, actives were picked, then their nearest neighbours and some compounds at random.
molecular target: Nuclear receptor ROR-gamma (Mus musculus) (UniProt P51450); assay: qHTS for inhibitors of ROR gamma transcriptional activity; conditions: Drosophila S2 Gal4-RORgamma UAS-luciferase reporter, 20 h; series mostly up to 53.6 µM; further: nearly all actives have a fitted effect of over 60% in size
How it was run: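 A Gal4/UAS one-hybrid system in insect cells: metallothionein-promoter Gal4–ROR gamma fusion plus Photinus luciferase reporter. Copper sulfate 700 uM final, 20 hr ambient incubation, luminescent detection after 10 min with reagent.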
Potency means the concentration at half of the fitted maximal effect.

Chain of Nuclear receptor ROR-gamma (Mus musculus) (P51450 whole entry, looked up, the tested form may be a part): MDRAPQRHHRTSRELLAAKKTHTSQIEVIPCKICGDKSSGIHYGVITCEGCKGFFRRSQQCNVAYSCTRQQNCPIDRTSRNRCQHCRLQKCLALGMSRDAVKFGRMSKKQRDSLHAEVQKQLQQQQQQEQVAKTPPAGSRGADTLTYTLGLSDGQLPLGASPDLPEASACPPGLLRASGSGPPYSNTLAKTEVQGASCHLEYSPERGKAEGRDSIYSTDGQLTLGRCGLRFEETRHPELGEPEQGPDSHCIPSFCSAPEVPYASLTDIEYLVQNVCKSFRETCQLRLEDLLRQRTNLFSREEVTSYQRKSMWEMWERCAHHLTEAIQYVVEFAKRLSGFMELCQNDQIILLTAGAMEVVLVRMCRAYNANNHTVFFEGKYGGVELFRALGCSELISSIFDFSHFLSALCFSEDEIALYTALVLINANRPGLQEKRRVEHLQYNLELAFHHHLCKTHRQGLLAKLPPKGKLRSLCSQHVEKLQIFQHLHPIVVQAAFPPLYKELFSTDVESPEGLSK

| Compound | Potency | activity change, negative = inhibition |
| --- | --- | --- |
| Cc1nn(C(C)C(=O)NCCC2=CCCCC2)c(=O)c2nn(-c3ccccc3)c(C)c12 (stereo not drawn) | inactive | – |
| CCCS(=O)(=O)Nc1ccc(-c2cn3c(n2)SCC3)cc1 | inactive | – |
| COC(=O)c1ccc(NC(=S)Nc2cccc(C)n2)cc1 | 2 µM (active) | – |
| Cc1cccc(Br)c1 | inactive | – |
| COc1ccccc1C1CCN(C(=S)Nc2ccc(Br)cc2)CC1 | 5.01 µM (active) | – |
| COc1ccc(NC(=S)NCCN2CCC(C)CC2)cc1 | inactive | – |
| O=C(c1noc2c1CCCC2)N1CCc2ccccc2C1 | inactive | – |
| CC(=O)/C(=N\Nc1ccc(Cl)cc1Cl)Sc1cccc2cccnc12 | 3.16 µM (active) | – |
| O=c1c(-c2cccc(Cl)c2)c[nH]n1-c1ccccc1 | inactive | – |
| O=C(NCCCn1ccnc1)c1cc(Br)c(Br)s1 | inactive | – |
| Cc1ccc(NC(=O)C2CC2c2ccccc2)cc1 (stereo not drawn) | inactive | – |
| O=C1CSC(c2ccccc2)N1c1nc(-c2ccc(Cl)cc2Cl)cs1 (stereo not drawn) | inactive | – |
| NC(=O)C1CC(=O)N(c2ccc(OCC(=O)NCc3ccccc3)cc2)C1 (stereo not drawn) | inactive | – |
| C=CCn1c(-c2ccc3[nH]c(C)c(C)c3c2)n[nH]c1=S | 5.62 µM (active) | – |
| COc1ccc(-c2nc3ccccc3n2CCC(C)C)cc1OC | 11.2 µM (active) | – |
| CCOC(=O)C1(Cc2ccccc2C)CCCN(C(=O)CN2C(=O)CSC2=O)C1 (stereo not drawn) | inactive | – |
| C[n+]1ccc(C(=O)NCc2ccccc2)cc1 | inactive | – |
| Cc1ccc(CNC(=O)c2c(-c3ccccc3)noc2C)cc1 | inactive | – |
| O=C1c2ccccc2NC(c2ccc(-c3cccc(Cl)c3)o2)N1O (stereo not drawn) | 11.2 µM (active) | – |
| Cc1cc(OCC(=O)NCC(O)c2ccccc2)c2c(C)c(C)c(=O)oc2c1 (stereo not drawn) | inactive | – |
| CC1CN(C(=S)Nc2ccc(Br)cc2Cl)CC(C)O1 (stereo not drawn) | 12.6 µM (active) | – |
| COc1ccccc1C(=O)NC(=S)NC12CC3CC(CC(C3)C1)C2 | inactive | – |
| Cc1cccc(-c2noc(CCC(=O)NC3CCCC3)n2)c1 | inactive | – |
| Cc1cc(C)nc(N/N=C/c2c(CO)cnc(C)c2O)n1 | inactive | – |
| Cc1nnc(N/N=C/c2ccccn2)[nH]c1=O | inactive | – |
| Cc1ccc(C(C)C)cc1OCC(=O)Nc1ccccc1N1CCCC1 | inactive | – |

| Compound | Potency | activity change, negative = inhibition |
| --- | --- | --- |
| Cc1ccc(SCc2c(C(=O)N/N=C/C3CC=CCC3)nnn2-c2nonc2N)cc1 (stereo not drawn) | inactive | – |
| N#CC1=C(N)C(C#N)(C#N)[C@H](c2ccsc2)[C@H]2COCC=C12 | 17.8 µM (active) | – |
| CC(Sc1nncn1C)C(=O)Nc1cc(C(F)(F)F)ccc1N1CCOCC1 (stereo not drawn) | inactive | – |
| CCn1c(=O)cc(O)c2ccccc21 | inactive | – |
| COc1ccc(C2(O)C(=O)Nc3ccccc32)cc1 (stereo not drawn) | inactive | – |
| CC(=O)N(C)c1ccc(NC(=O)Nc2cccc3ccccc23)cc1 | inactive | – |
| Cc1ccc(Cl)cc1NC(=O)c1ccccn1 | inactive | – |
| CSc1ccc(/C=N\NC(=O)COc2ccc(Cl)cc2Br)cc1 | inactive | – |
| O=C(/C=C/c1ccc(Cl)cc1Cl)c1cccnc1 | 2.82 µM (active) | – |
| O=C1Nc2cc(C(=O)N3CCN(c4ccc(F)cc4)CC3)ccc2NC1CSCc1cccc(F)c1 (stereo not drawn) | inactive | – |
| COC(=O)c1cc(S(=O)(=O)NCC2CCN(Cc3ccc(Cl)cc3)CC2)cn1C | inactive | – |
| Cc1ccc(SCc2c(C(=O)N/N=C/c3cccnc3)nnn2-c2nonc2N)cc1 | inactive | – |
| O=C(CSCc1ccccc1)N1CCc2ccccc21 | inactive | – |
| CCCCNC(=O)N(O)C1N(/N=C/c2ccccc2O)C(=S)SC1(C)C (stereo not drawn) | 11.2 µM (active) | – |
| Cc1ccc(-n2[nH]c(C)c(/C=N/NC(=O)c3cccc([N+](=O)[O-])c3)c2=O)cc1C | 1.12 µM (active) | – |
| CN(C(=O)CN1C(=O)/C(=C/c2ccc(Cl)cc2)SC1=S)C1CCS(=O)(=O)C1 (stereo not drawn) | inactive | – |
| COc1ccc(CCn2c(=N)c(C(=O)NCC3CCCO3)cc3c(=O)n4cccc(C)c4nc32)cc1OC (stereo not drawn) | inactive | – |
| O=C(Nc1nnc(-c2ccc(Cl)cc2)o1)c1ccccc1Br | 2.51 µM (active) | – |
| Cc1c(C(=O)NCC(c2ccco2)N2CCCC2)oc2ccc(Cl)cc12 (stereo not drawn) | inactive | – |
| CC(C)NC(=S)NN=C1CCCCCCCCCCC1 | 0.447 µM (active) | – |
| COc1ccc(CCN2C(=O)c3[nH]nc(-c4ccccc4O)c3C2c2ccc(C)cc2)cc1OC (stereo not drawn) | inactive | – |
| Cn1c(COc2ccc(Cl)cc2)nc2ccccc2c1=O | inactive | – |
| C=CCNC(=S)N/N=C/c1ccc(OCc2ccccc2)cc1 | inactive | – |
| COc1cc(NS(=O)(=O)c2ccc(NC(=S)NC(=O)c3ccccc3)cc2)nc(OC)n1 | inactive | – |
| O=[N+]([O-])/C=C/c1ccc2c(ccn2Cc2ccccc2)c1 | 12.6 µM (active) | – |
| O=C(CCn1ccc([N+](=O)[O-])n1)Nc1nccs1 | inactive | – |

| Compound | Potency | activity change, negative = inhibition |
| --- | --- | --- |
| Cc1cc(C(F)(F)F)n2ncc(-c3ccccc3)c2n1 | – | -12.2% [at 0.365 µM] (inactive) |
| CC(NC(=O)c1ccco1)c1ccc2c(c1)OCO2 (stereo not drawn) | inactive | – |
| Cc1nc(NC(=O)c2ccc3c(c2)OCCO3)ccc1Br | inactive | – |
| N[C@@H](Cc1ccccc1)C(=O)N1CCC(C(=O)NCC(=O)Nc2ccc(F)cc2)CC1 | inactive | – |
| CCc1nnc(NC(=O)c2ccc(S(=O)(=O)NC3CCCCC3)cc2)s1 | inactive | – |
| CC(C)(C)NC(=O)CSc1nnc(NC(=O)CCc2ccccc2)s1 | – | 5.59% [at 1.91 µM] (inactive) |
| CSCC[C@H](NC(=O)N1CCn2c1nc1ccccc12)C(=O)NCc1ccc2c(c1)OCO2 | inactive | – |
| CC1CCCCC1NC(=O)c1cn(C)c2ccc(S(=O)(=O)N3CCOCC3)cc2c1=O (stereo not drawn) | inactive | – |
| CC1CCCC(C)N1C(=O)CSc1nnnn1C1CCCC1 (stereo not drawn) | inactive | – |
| COc1ccc(C(CNCC(=O)Nc2ccccc2F)N(C)C)cc1 (stereo not drawn) | inactive | – |
| COc1cc(/C=C/C2=CC(C)(C)NC(=S)N2)cc(OC)c1OC | 3.55 µM (active) | – |
| CCN(CC)CCN1C(=O)C2C(C(=O)Nc3ccc(Br)cc3)C3C=CC2(O3)C1C(=O)NC1CCCCC1 (stereo not drawn) | inactive | – |
| O=C(NNC(=S)Nc1ccc(F)cc1)[C@H]1C[C@@H]1c1ccccc1 | inactive | – |
| CC(C)c1nc(SCC(=O)Nc2cccc(C(=O)O)c2)c2c3c(sc2n1)CCCC3 | inactive | – |
| CCn1nc(NC(=O)c2ccco2)c2cc3ccc(C)cc3nc21 | inactive | – |
| Cc1ccc(N(Cc2cc3ccccc3[nH]c2=O)C(=O)c2cccs2)cc1 | inactive | – |
| CCOC(=O)CCCN1CC(O)=C(c2nc3ccccc3s2)C1=N | inactive | – |
| CCOc1cc(NC(=O)c2ccco2)c(OCC)cc1NC(=O)COc1ccccc1 | inactive | – |
| Cn1c(=O)n(C)c2cc(/C=N/NC(=O)c3cccc(Br)c3)ccc21 | inactive | – |
| Cc1ccc(N=C2NC(=O)/C(=C/C=C/c3ccco3)S2)cc1C | inactive | – |
| CC(=O)Nc1ccc(S(=O)(=O)Nc2cc(C)cn(Cc3ccc(C)cc3)c2=O)cc1 | inactive | – |
| CCOC(=O)N1CC=C2C(C#N)=C(N)C(C#N)(C#N)[C@H](c3cccs3)[C@H]2C1 | inactive | – |
| O=[N+]([O-])c1cc(C(F)(F)F)ccc1NCCc1ccncc1 | inactive | – |
| Nc1nonc1-n1nnc(C(=O)N/N=C/c2c[nH]c3ccccc23)c1-c1ccccc1 | inactive | – |
| O=C(NCCc1ccccc1)c1ccc2c(c1)N(Cc1ccccc1)CCS2 | inactive | – |
| Cc1cnc(NC(=O)c2ccccn2)s1 | 0.794 µM (active) | – |

| Compound | Potency | activity change, negative = inhibition |
| --- | --- | --- |
| Cc1cc(C)c(S(=O)(=O)Nc2c(C)n(C)n(-c3ccccc3)c2=O)cc1[N+](=O)[O-] | inactive | – |
| CC(C)n1c(-c2ccncc2)n[nH]c1=S | 12.6 µM (active) | – |
| COCc1ccc(C(=O)NC2CC(C)(C)Cc3c2cnn3-c2ccc(C)cc2)o1 (stereo not drawn) | inactive | – |
| Cc1cnc(NC(=O)CSc2c(Cl)cccc2Cl)s1 | inactive | – |
| O=C(CCCn1c(=O)[nH]c2cc(Cl)ccc2c1=O)NCCN1CCN(c2ccccc2)CC1 | inactive | – |
| O=C(CCc1ccccc1)NCc1cccnc1 | inactive | – |
| CCOC(=O)Cn1c(SC)nc2sc3c(c2c1=O)CC(C)(C)OC3 | inactive | – |
| O=C(CN1C(=O)/C(=C\c2ccccc2F)SC1=S)Nc1nc2ccccc2s1 | 11.2 µM (active) | – |
| Cc1ccc(N2C(=O)S/C(=C/c3cn(C)c4ccccc34)C2=O)cc1 | inactive | – |
| CCC(=O)NCCc1nc2ccccc2n1CC | inactive | – |
| CCc1ccc(N(CC(=O)NCc2cccnc2)S(=O)(=O)c2ccccc2)cc1 | 14.1 µM (active) | – |
| CCNC(=S)N1CCN(C(=O)c2ccco2)CC1 | inactive | – |
| COc1ccc(CN2CN(C3CCCC3)CSC2=S)cc1 | 7.94 µM (active) | – |
| COC(=O)c1ccc(C(=O)NC2CC(C)(C)Cc3c2cnn3-c2ccc(F)cc2)nc1 (stereo not drawn) | inactive | – |
| CC(=O)N1N=C(c2ccncc2)OC1(Cc1ccccc1)Cc1ccccc1 | inactive | – |
| O=C(COc1ccc(S(=O)(=O)Nc2cccc(C(F)(F)F)c2)cc1)N1CCOCC1 | inactive | – |
| Nc1nc(SCc2cccc(Br)c2)n[nH]1 | inactive | – |
| O=C(Nc1nncs1)c1ccccc1NS(=O)(=O)c1cccs1 | inactive | – |
| COCC(C)n1c(C)cc(C(=O)CSc2cc(C)c3ccccc3n2)c1C (stereo not drawn) | inactive | – |
| CCc1ccccc1NC(=S)Nc1cc(OC)c(NC(=O)C(C)C)cc1OC | – | -14.6% [at 1.91 µM] (inactive) |
| COc1ccccc1NC(=O)CSc1nc2sc3c(c2c(=O)n1-c1ccccc1)CCN(C)C3 | inactive | – |
| O=C(CN(C(=O)c1csnn1)c1cccc(Cl)c1)NC1CCCC1 | inactive | – |
| Cc1c(CCC(=O)N[C@@H](CC(C)C)C(=O)O)c(=O)oc2c(C)c3oc4c(c3cc12)CCCC4 | inactive | – |
| CCCc1nnc(NC(=O)c2cccs2)s1 | inactive | – |
| COCCCNC(=S)NCCNc1nc2cc(C)c(C)cc2cc1C#N | 15.8 µM (active) | – |
